{"source": "PubChem BioAssay AID651593", "about": "(National Center for Advancing Translational Sciences (NCATS), 2012)", "note": "Hit rate of the full screen: of about 1,100 compounds, about 860 (78%) were called active. Another 19% or so got no clear call; they are omitted. So high a share suggests a set chosen from earlier hits. The list shows a part of the results. A number with no mark means an inactive call. Calls come from the whole dose curve; as a rule, active = well fitted activation curve with a large enough effect; inconclusive = small, poorly fitted or top-dose-only effect; inactive = flat fitted curve, though single readings scatter. Potency is the fitted concentration of half-maximal effect."}
{"assay": "qHTS of Nrf2 Activators: Hit Validation in Primary Assay; note: nearly all actives have a fitted effect of over 70% in size; for activation: 0% is about no effect", "settings": "Nrf2/ARE reporter cell assay; Potency: activation; series mostly up to 46.1 µM; activation: at the top concentration", "in_short": "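Luminescence from Steady-Glo lysis reagent, read after 30 min, reported ARE-luciferase activity in AREc32_fluc stable cells. Compounds were tested at several concentrations, incubated 24 h at 37 °C with 5% CO2 following overnight seeding.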", "units": {"activation": "%"}}
{"compound": "[O-][n+]1onc2c3ccnnc3ccc21", "Potency": "10.3 µM (active)"}
{"compound": "Cn1c(=O)n(CCc2ccccc2)c(=O)c2c1nc1n2CCN1Cc1ccco1", "Potency": "2.31 µM (active)"}
{"compound": "Cc1sc(NC(=S)NC(=O)c2ccccc2)c(C#N)c1C", "activation": 17}
{"compound": "Nc1ccc(S(=O)(=O)Nc2nccc(/C=C/c3cccc(Br)c3)n2)cc1", "Potency": "3.26 µM (active)"}
{"compound": "COC(=O)c1scc(C)c1NC(=O)c1ccc(Cl)cc1", "Potency": "3.66 µM (active)"}
{"compound": "CC(C)CCn1c(O)c(N=Nc2ccccn2)c2ccccc21", "Potency": "2.91 µM (active)"}
{"compound": "COc1cccc(C(=O)Nc2cc(Cl)c(O)c(Cl)c2)c1", "Potency": "5.17 µM (active)"}
{"compound": "O=C(CCN1C(=O)c2cccc3cccc(c23)C1=O)Nc1ccon1", "Potency": "4.61 µM (active)"}
{"compound": "COC(=O)c1c(NC(=O)c2ccccc2)sc(C(N)=O)c1C", "Potency": "1.46 µM (active)"}
{"compound": "Cc1nc([N+](=O)[O-])c(Br)n1Cc1ccccc1", "Potency": "20.6 µM (active)"}
{"compound": "COc1ccc2oc3cc(Cl)ccc3c(=O)c2c1", "Potency": "9.2 µM (active)"}
{"compound": "O=C(/C=C/c1ccco1)Nc1cccnc1Cl", "Potency": "1.46 µM (active)"}
{"compound": "CCNc1ccc(-c2nc(-c3ccco3)no2)cc1[N+](=O)[O-]", "Potency": "1.46 µM (active)"}
{"compound": "CCC1C/C(=C/c2cccs2)C(=O)/C(=C/c2cccs2)C1", "note": "(stereo unspecified)", "Potency": "2.31 µM (active)"}
{"compound": "Nc1nc(/C=C/c2ccc(F)cc2)nc(-c2ccccc2O)n1", "Potency": "2.59 µM (active)"}
{"compound": "Cc1nn2c(-c3ccccc3)nnc2c2ccccc12", "Potency": "4.11 µM (active)"}
{"compound": "CCn1c(=N)n(CC(=O)c2cccc([N+](=O)[O-])c2)c2ccccc21", "Potency": "2.31 µM (active)"}
{"compound": "O=C(NNC(=O)c1sccc1-n1cccc1)c1cccc(Cl)c1", "Potency": "2.59 µM (active)"}
{"compound": "COc1ccc(OC)c(C=C2CCc3ccccc3C2=O)c1", "Potency": "2.91 µM (active)"}
{"compound": "COc1ccc(O)c(-c2cc(-c3ccccc3Cl)[nH]n2)c1", "Potency": "2.91 µM (active)"}
{"compound": "O=C(Nc1ccccn1)Nc1ccccc1Cl", "Potency": "9.2 µM (active)"}
{"compound": "Cc1ccc(-c2nc3cccnc3s2)cc1NC(=O)c1ccco1", "Potency": "8.2 µM (active)"}
{"compound": "Cn1c(=O)c2nc(-c3ccccc3)oc2c2ccccc21", "Potency": "1.84 µM (active)"}
{"compound": "Cc1ccc(O)c(NC(=O)c2cccc(NC(=O)c3ccco3)c2)c1", "Potency": "2.59 µM (active)"}
{"compound": "CCOC(=O)c1cnc(-c2ccccc2)nc1-c1ccccc1", "Potency": "9.2 µM (active)"}
{"compound": "CC(C)(C)/C(O)=C/c1nc2cc(Cl)ccc2oc1=O", "Potency": "13 µM (active)"}
{"compound": "c1coc(-c2ccnc3nc(-n4cccc4)nn23)c1", "Potency": "4.11 µM (active)"}
{"compound": "CCn1c(NC(=O)c2ccccc2)nc2ccccc21", "Potency": "3.66 µM (active)"}
{"compound": "Cc1c(C(=O)NCc2ccco2)oc2c(Cl)cccc12", "Potency": "1.46 µM (active)"}
{"compound": "COc1ccc(NC(=O)CSc2ccc(-c3ccco3)nn2)cc1OC", "Potency": "5.17 µM (active)"}
{"compound": "Cc1ccc(/C=C/C(=O)Nc2ccc([N+](=O)[O-])c(NC(=O)/C=C/c3ccc(C)o3)c2)o1", "Potency": "8.2 µM (active)"}
{"compound": "Cc1sc2c(c1C)C(=O)NC(c1ccccc1F)N2", "note": "(stereo unspecified)", "Potency": "20.6 µM (active)"}
{"compound": "FC(F)(F)c1cc(-c2cccs2)nc2cc(-c3cccs3)nn12", "Potency": "2.91 µM (active)"}
{"compound": "CSc1nsc(SC)c1C(=O)Nc1ccc(C)cc1", "Potency": "16.4 µM (active)"}
{"compound": "CC(/C=N/NC(=O)Cc1cccn1C)=C\\c1ccco1", "Potency": "1.46 µM (active)"}
{"compound": "O=c1[nH]c(O)c(/C=C2\\C=Nc3ccccc32)[nH]1", "Potency": "14.6 µM (active)"}
{"compound": "Cc1cc(C)c(C#N)c(OCC(=O)c2ccccc2)n1", "Potency": "5.17 µM (active)"}
{"compound": "CCC(CC)c1nnc(NC(=O)/C=C/c2ccco2)s1", "Potency": "1.46 µM (active)"}
{"compound": "CCOC(=O)COn1c(=O)c(-c2ccco2)[n+]([O-])c2ccccc21", "Potency": "9.2 µM (active)"}
{"compound": "O=C(CSc1ccc(-c2ccco2)nn1)N1CCCC1", "Potency": "1.84 µM (active)"}
{"compound": "O=C(NC1CCCCC1)N(c1ccccc1)c1nnc(-c2cccc([N+](=O)[O-])c2)s1", "Potency": "7.31 µM (active)"}
{"compound": "S=c1[nH]nc(COc2ccccc2)n1/N=C/C(Cl)=C/c1ccccc1", "Potency": "4.61 µM (active)"}
{"compound": "Cc1ccsc1/C=N/N=C1\\C(=O)Nc2ccccc21", "Potency": "7.31 µM (active)"}
{"compound": "COc1cccc(/C=C2/CCC(CN(C)C)C2=O)c1", "note": "(stereo unspecified)", "Potency": "3.66 µM (active)"}
{"compound": "COc1ccc(C)c2sc(NC(=O)CCS(=O)(=O)c3ccccc3)nc12", "Potency": "4.11 µM (active)"}
{"compound": "CCOC(=O)CCn1c(=O)c2cccn2c2cccnc21", "Potency": "18.4 µM (active)"}
{"compound": "COc1cccc(NC(=O)c2nn(C)cc2Br)c1", "Potency": "16.4 µM (active)"}
{"compound": "O=C(Nc1cc(-c2nc3cc(Cl)ccc3o2)ccc1Cl)c1ccco1", "Potency": "1.3 µM (active)"}
{"compound": "O=C(N/N=C/c1ccc(-c2cccc([N+](=O)[O-])c2)o1)c1cccs1", "Potency": "2.06 µM (active)"}
{"compound": "COC(=O)c1ccc2nc(-c3cccc(Br)c3)c(CC3CCCCC3)n2c1", "Potency": "13 µM (active)"}
{"compound": "CCOC(=O)c1c(NC(=O)/C=C/c2ccc(C)o2)sc(C)c1C", "Potency": "3.26 µM (active)"}
{"compound": "Clc1ccccc1NN=Cc1ccccn1", "Potency": "5.8 µM (active)"}
{"compound": "Brc1cc(Br)c2nc(-c3cccs3)ccc2c1", "Potency": "4.11 µM (active)"}
{"compound": "O=C(CCS(=O)(=O)c1ccccc1)Nc1nc2c(s1)COc1ccccc1-2", "Potency": "6.51 µM (active)"}
{"compound": "Cc1cc(Cl)cc2sc(NC(=O)c3ccco3)nc12", "Potency": "16.4 µM (active)"}
{"compound": "Cc1ccc(C)c(/C=N/Nc2ccccn2)c1", "Potency": "6.51 µM (active)"}
{"compound": "Cc1cc(=O)n2nc(-c3ccccc3)sc2c1C#N", "Potency": "4.11 µM (active)"}
{"compound": "CCSc1ncc(Cl)c(C(=O)Nc2ccccc2)n1", "Potency": "4.61 µM (active)"}
{"compound": "O=C(N=Nc1c(O)[nH]c2ccccc12)c1ccco1", "Potency": "2.31 µM (active)"}
{"compound": "O=C(Nc1cccc(F)c1)c1ccco1", "activation": 21.9}
{"compound": "C/C(=N\\Nc1ccc2nncn2n1)c1ccc(Cl)s1", "Potency": "3.66 µM (active)"}
{"compound": "Cc1cc(-c2sccc2Br)nc(-n2cccc2)n1", "Potency": "3.66 µM (active)"}
{"compound": "CSc1ccc(C2NN=C(c3ccccc3)S2)cc1", "note": "(stereo unspecified)", "Potency": "2.31 µM (active)"}
{"compound": "C/C(=N\\NC(=O)c1cccc(Br)c1)c1ccccn1", "Potency": "4.61 µM (active)"}
{"compound": "CCOC(=O)c1ccccc1N/C=C/C(=O)c1ccccc1", "Potency": "3.26 µM (active)"}
{"compound": "COc1ccc(Cl)cc1NC(=O)c1cc(-c2ccccc2O)n[nH]1", "Potency": "2.91 µM (active)"}
{"compound": "COc1ccc(-c2cc3ccccc3oc2=O)cc1NC(=O)c1ccc([N+](=O)[O-])o1", "Potency": "3.26 µM (active)"}
{"compound": "Cc1nc2nc(-c3ccccc3)nn2c(C)c1Cl", "Potency": "4.11 µM (active)"}
{"compound": "O=Cc1c(NCc2ccco2)nc2ccccn2c1=O", "Potency": "1.64 µM (active)"}
{"compound": "COC(=O)c1ccc2nc(-c3ccc(F)cc3)c(CC3CCCCC3)n2c1", "Potency": "9.2 µM (active)"}
{"compound": "C=CCSc1nccc(-c2cc(Cl)sc2Cl)n1", "Potency": "6.51 µM (active)"}
{"compound": "c1cncc(-c2nc(NCc3ccco3)c3ccccc3n2)c1", "Potency": "5.17 µM (active)"}
{"compound": "Cc1ccc([N+](=O)[O-])cc1NC(=O)c1ccc(C(C)(C)C)cc1", "Potency": "4.61 µM (active)"}
{"compound": "O=C(Nc1ccccc1[N+](=O)[O-])C1COc2ccccc2O1", "note": "(stereo unspecified)", "Potency": "4.61 µM (active)"}
{"compound": "O=C1C(=C2CCc3ccccc32)Cc2ccccc21", "Potency": "1.03 µM (active)"}
{"compound": "O=c1oc2ccc(Cl)cc2nc1/C=C(\\O)c1ccco1", "Potency": "14.6 µM (active)"}
{"compound": "O=C(N/N=C/c1ccc(Br)s1)c1cccs1", "Potency": "2.91 µM (active)"}
{"compound": "O=C(Nc1cc2nn(-c3ccccc3)nc2cc1Cl)c1ccco1", "Potency": "1.64 µM (active)"}
{"compound": "O=[N+]([O-])c1cccc(/C=C/c2ccccn2)c1", "Potency": "4.61 µM (active)"}
{"compound": "O=C1COc2ccc(C(=O)COC(=O)/C=C/c3ccco3)cc2N1", "Potency": "2.06 µM (active)"}
{"compound": "CCOC(=O)c1ccsc1NC(=O)CCS(=O)(=O)c1ccccc1", "Potency": "18.4 µM (active)"}
{"compound": "N#Cc1c(NC(=O)c2ccc([N+](=O)[O-])o2)sc2c1CCC2", "Potency": "3.66 µM (active)"}
{"compound": "O=C(/C=C/c1ccc(-c2ccccc2[N+](=O)[O-])o1)c1ccc(Br)cc1", "Potency": "1.84 µM (active)"}
{"compound": "Cc1cc(=O)oc2cc(NC(=O)c3ccccc3Cl)ccc12", "Potency": "2.91 µM (active)"}
{"compound": "Clc1cccc(Cc2c(-c3ccco3)nc3c4ccccc4ccn23)c1", "Potency": "8.2 µM (active)"}
{"compound": "Cc1ccc([N+](=O)[O-])cc1NC(=O)c1ccccc1", "Potency": "7.31 µM (active)"}
{"compound": "Cc1cc(NC(=O)c2ccccc2F)nc2c1c(=O)oc1ccccc12", "Potency": "0.58 µM (active)"}
{"compound": "O=C(/C=C/c1ccco1)NC(=S)Nc1nc(-c2ccc(Cl)cc2)cs1", "activation": 13.6}
{"compound": "FC(F)(F)c1ccccc1Cc1c(-c2ccccc2)nc2c3ccccc3ccn12", "Potency": "14.6 µM (active)"}
{"compound": "COc1ccc2c(c1)C1=NN(/C(C)=C/C(C)=O)C(c3cccc(F)c3)C1CC2", "note": "(stereo unspecified)", "Potency": "5.8 µM (active)"}
{"compound": "Cc1csc2nc(NC(=O)c3ccccc3)sc(=O)c12", "Potency": "8.2 µM (active)"}
{"compound": "c1ccc(-c2nnc(-c3ccccc3)o2)cc1", "Potency": "6.51 µM (active)"}
{"compound": "CC1Oc2ccccc2OC1C(=O)Nc1ccccn1", "note": "(stereo unspecified)", "Potency": "2.91 µM (active)"}
{"compound": "Cc1cc(NC(=S)NC(=O)c2ccco2)c2ccccc2n1", "Potency": "2.59 µM (active)"}
{"compound": "CCc1nn2c(-c3ccco3)ccnc2c1-c1ccccc1", "activation": 9.08}
{"compound": "COc1cc2c(cc1NC(=O)c1ccccc1F)CCCC2", "Potency": "6.51 µM (active)"}
{"compound": "O=C(Cn1ncc(Cl)c(Cl)c1=O)NC1CCS(=O)(=O)C1", "note": "(stereo unspecified)", "Potency": "6.51 µM (active)"}
{"compound": "S=c1[nH]nc(-c2ccco2)n1/N=C/C(Cl)=C/c1ccccc1", "Potency": "23.1 µM (active)"}
{"compound": "c1ccc(-c2noc(-c3cccc4ccccc34)n2)cc1", "Potency": "2.31 µM (active)"}
{"compound": "COC(=O)c1ccccc1NC(=O)/C=C/c1ccco1", "Potency": "0.411 µM (active)"}
{"compound": "COc1cc(OC)c(OC)cc1/C=C1/Cc2ccccc2C1=O", "Potency": "8.2 µM (active)"}
{"compound": "O=C(Nc1ccccc1F)c1cc(-c2ccco2)nc2ccccc12", "Potency": "2.06 µM (active)"}
{"compound": "COC(=O)c1sccc1NC(=O)c1ccc(Br)o1", "Potency": "9.2 µM (active)"}
{"compound": "CCc1c(C)sc(NC(=O)c2ccco2)c1C#N", "Potency": "7.31 µM (active)"}
{"compound": "Cc1cccc(N=C/C(C(=O)C(F)(F)F)=C(\\O)c2ccco2)c1", "Potency": "20.6 µM (active)"}
{"compound": "O=C1C(=Cc2ccccc2Cl)CCc2ccccc21", "Potency": "20.6 µM (active)"}
